Laboratory results from PubChem BioAssay AID435003 (Sanford-Burnham Center for Chemical Genomics, 2010).
In all, about 330,000 compounds went through this assay and about 1,700 (0.52%) were called active. The sample as a whole holds a higher share of actives than the screen did. Unmarked numbers belong to inactive results. Cut-off read from the data, not from the text of the source: active = inhibition above about 50%; inactive = the rest.

assay: inhibitors of induced NF-kB luciferase reporter, primary screen, TCR NF-kB activation inhibitor project, cell-based, luminescence, uHTS (AID 435003); settings: Jurkat, PMA/ionomycin-induced NF-kB luciferase reporter, at 4 µM, hits give high values

Row | SMILES | inhibition
1 | N#Cc1ccc(-c2ccc(Cl)cc2)nc1Oc1ccc(F)cc1 | -19.4%
2 | COc1ccc(C(=O)/C=C/Nc2ccccn2)cc1 | 50.4% (active)
3 | C[C@@H]1NC(=O)[C@@]2(C)[C@@H](c3ccccc3)[C@H]3COc4ccccc4[C@@H]3N2C1=O | 7.9%
4 | COc1ccccc1N1CCN(S(=O)(=O)c2ccc(Cl)cc2)CC1 | -16.1%
5 | O=C(O)CCCCCNc1ncnc2ccc(Br)cc12 | 5.8%
6 | CC1Sc2ccc(S(=O)(=O)CCC(=O)NCc3ccccc3Cl)cc2NC1=O (stereo not given) | 7.46%
7 | Brc1ccc2ncnc(NCc3cccnc3)c2c1 | 28.6%
8 | Oc1ccc(Br)cc1/C=N/Nc1ccccn1 | 32.4%
9 | Cc1c(Br)c([N+](=O)[O-])nn1C(C)C(=O)Nc1nccs1 (stereo not given) | 22.7%
10 | O=C(COCc1cc(-c2ccc3c(c2)OCO3)on1)N1CCN(c2cccc(Cl)c2)CC1 | 3.84%
11 | N#CC1(C#N)C(C(=O)C23CC4CC(CC(C4)C2)C3)C12CCOCC2 (stereo not given) | 3.42%
12 | CC1(C)CC(N2CCN(C(c3ccccc3)c3ccccc3)CC2)=CC(=[N+]2CCCCC2)C1 | 83.2% (active)
13 | Cc1cc(=O)oc2cc(OCC3CC(c4ccccc4Cl)=NO3)ccc12 (stereo not given) | 80.2% (active)
14 | CC(=O)c1ccc(Oc2cc(C)nc(-n3nc(C)cc3C)n2)cc1 | 51.8% (active)
15 | Cc1c(C=O)c2ccccc2n1CCOc1ccccc1 | -14.6%
16 | COc1ccccc1NC(=O)C1CCCN1S(=O)(=O)c1ccc(Cl)cc1 (stereo not given) | -8.88%
17 | COc1ccccc1-n1nnnc1S(=O)(=O)Cc1ccc(Cl)cc1 | 55.8% (active)
18 | Nc1c(C(=O)Nc2ccc3c(c2)OCCO3)nnn1Cc1ccccc1 | -98.1%
19 | COC(=O)c1sccc1NC(=S)Nc1ccc(C)cc1 | -16.1%
20 | O=C(COC(=O)c1ccccc1O)NCc1ccco1 | -0.428%

Row | SMILES | inhibition
21 | N#Cc1c(NC(=O)c2ccc(N3CCOCC3)c([N+](=O)[O-])c2)sc2c1CCCC2 | -30%
22 | O=C(NCc1ccccc1)C(=O)NCC1OCCN1S(=O)(=O)c1ccc(Br)cc1 (stereo not given) | 13.9%
23 | Cc1cc(/C=N/n2cnnc2)c(C)n1-c1ccc2ncccc2c1 | 9.47%
24 | O=C(Nc1ccc(CSc2ccccc2)cc1)c1ccc(CN2CCOCC2)cc1 | 69% (active)
25 | CCOc1ccc(N=C2NC(=O)S/C2=C\c2ccc(O)cc2)cc1 | 11.9%
26 | COc1ccc(C(=O)N2CCN(c3ccc(C(C)=O)cc3F)CC2)cc1S(=O)(=O)NC1CC1 | -20.9%
27 | CN(NC(=O)c1ccccc1)c1nc2ccccc2nc1C(F)(F)F | 40.2%
28 | CC(=O)Nc1nonc1-c1nc2ccccc2n1Cc1ccccn1 | -4.81%
29 | Cc1ccc(-n2c(SCC(=O)NCc3ccc4c(c3)OCO4)nnc2-c2cccnc2)c(C)c1 | -1.23%
30 | CC(C)n1cnc2c(Nc3cccc(Cl)c3)nc(N(CCO)CCCO)nc21 | -12%
31 | O=C(CCNC(=O)c1ccc(Br)cc1)Nc1cccc(S(=O)(=O)N2CCCCC2)c1 | 51.4% (active)
32 | O=C(/C=C/c1ccc([N+](=O)[O-])o1)NNC(=O)c1ccc(F)cc1 | 75.6% (active)
33 | Cc1ccc(NC(=O)NNC(=O)c2sccc2-n2cccc2)cc1 | 6.7%
34 | CC1=Nn2c(nnc2-c2ccccc2)SC1 | -7.08%
35 | CCCN(CC1CC1)C(=O)COC(=O)c1ccc(C)cc1O | -1.18%
36 | Cc1ccc(C(=O)N2CCN(C3CCCCC3)CC2)s1 | -4.14%
37 | CCc1nc(Nc2ccc(NC(C)=O)cc2)c2oc3ccccc3c2n1 | -24.7%
38 | COc1ccc(C(=O)CCC(=O)Nc2ccc(Cl)cc2)cc1 | 10.1%
39 | COc1ccccc1C1C2=C(COC2=O)Nc2cc3c(cc21)OCO3 (stereo not given) | 70.3% (active)
40 | COC(=O)Cn1cnc2scc(-c3ccc(C)c(C)c3)c2c1=O | 11.8%

Row | SMILES | inhibition
41 | O=C(Nc1ccccc1Cl)/C(Cl)=C(\Cl)S(=O)c1ccccc1 (stereo not given) | 100% (active)
42 | CC1(C)OC(=O)N2CCc3ccccc3C21C (stereo not given) | 11.5%
43 | CCOc1cc(C(=O)N2CCc3cc(OC)c(OC)cc3C2)ccc1OC(F)F | 78.8% (active)
44 | Cc1ccc(S(=O)(=O)c2nc(-c3cccs3)oc2NCc2cccnc2)cc1 | -3.33%
45 | C/C(=N\NC(=O)c1ccccc1F)c1ccccn1 | 90.2% (active)
46 | O=C(NCCOc1ccccc1Cl)C(=O)Nc1ccccc1 | -8.66%
47 | CC(C)Cc1cc(C(=O)Nc2cc(Br)ccc2O)no1 | -28.3%
48 | CC(=O)Nc1ccc(S(=O)(=O)NCC(=O)OCC(=O)c2ccc[nH]2)cc1 | 2.52%
49 | COc1cc(C(=S)NC2CCCCC2)ccc1O | -4.8%
50 | C[C@H](NC(=O)c1ccccc1Cl)C(=O)OCCOc1cccc(Cl)c1 | -1.51%
51 | COc1cc([C@H](Cc2ccccc2)NC(C)=O)oc(=O)c1 | 8.38%
52 | O=C(NC(=O)c1ccc(Cl)c(Cl)c1)OC1CCS(=O)(=O)C1 (stereo not given) | 2.78%
53 | COC(=O)C1C(=O)c2c([nH]c(C(=O)OCCSC)c2C)CC1C (stereo not given) | -39.9%
54 | COC(=O)c1ccccc1NC(=O)CN(Cc1ccccc1)S(C)(=O)=O | 0.443%
55 | NS(=O)(=O)c1ccc(CCNS(=O)(=O)c2cccc3cccnc23)cc1 | -18.6%
56 | Cc1ccc(OCCNC(=O)CN2C(=O)NC3(CCCC3)C2=O)cc1 | 7.61%
57 | COc1ccc(CNS(=O)(=O)c2ccc(-c3cnc(C4CC4)o3)cc2)cc1 | 18.4%
58 | Oc1c(Br)cccc1/C=N/Nc1c(F)c(F)c(F)c(F)c1F | 2.14%
59 | COCc1c(C(=O)N/N=C(\C)c2ccncc2)nnn1-c1nonc1N | -38.2%
60 | COc1ccc(C(=O)NC2CCCc3c2cnn3-c2cccc(C)c2C)c(OC)n1 (stereo not given) | 29.1%
